This note sets out measurements from PubChem BioAssay AID651719 (The Scripps Research Institute Molecular Screening Center, 2012).

Hit rate of the full screen: of about 360,000 compounds, about 1,600 (0.44%) were called active. The sample holds actives, similar compounds and a random draw of the others, so the mix is not that of the screen. A number with no mark means an inactive call.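 The calls were made as follows: active = inhibition above the screen-wide average plus 3 SD (cut at about 13% in these data); inactive = the rest.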

By inhibition is commonly meant the relative decrease from the control value, in per cent.

In this experiment the target is Galanin receptor type 3 (Homo sapiens) (UniProt O60755). Kind of experiment: GalR3 antagonists in HEK293 cells, primary screen, cell-based, fluorescence readout (AID 651719).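 Also: forskolin and galanin both at EC90 stimulate the cells; cAMP rise reported by CNG channel membrane potential dye signal; 0% = forskolin plus galanin with DMSO and 100% = forskolin alone.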 The conditions noted are these: HEK293 GalR3-CNG cAMP membrane potential fluorescence; at 3 µM; stronger effect = higher value.
Sequence of Galanin receptor type 3 (Homo sapiens) (O60755 1-299 limits assumed): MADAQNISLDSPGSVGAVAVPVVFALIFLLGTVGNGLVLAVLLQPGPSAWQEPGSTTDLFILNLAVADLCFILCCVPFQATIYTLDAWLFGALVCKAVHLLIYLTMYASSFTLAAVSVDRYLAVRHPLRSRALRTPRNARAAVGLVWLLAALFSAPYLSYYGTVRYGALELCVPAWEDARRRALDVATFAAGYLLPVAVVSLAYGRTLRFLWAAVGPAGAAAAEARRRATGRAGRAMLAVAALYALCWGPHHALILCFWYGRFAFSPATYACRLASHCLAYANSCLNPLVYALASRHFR
Turning to `COc1ccc(-n2c(-c3ccccc3)nc3ccccc3c2=O)cc1`, the inhibition is 16.9% (active).

Take `CS(=O)(=O)N1CCC2CCNC2C1` (stereo not given): the inhibition was 0.87%.

In the case of `O=c1[nH]c(=O)n(-c2ccccc2)c(O)c1C=NC12CN3CN(CN(C3)C1)C2`, the inhibition is 5.15%.

For `CC12CCC(O)CC1CCC1C2CCC2(C)C(C(=O)CC(O)C(F)(F)F)CCC12` (stereo not given), the inhibition is -1.5%.

For `COc1ccc(CN2CCN(c3ccccc3F)CC2)c(OC)c1`, the inhibition is -4.46%.

With `Clc1ccc([C@@H]2CC3CCC2N3)cn1` (stereo not given in full), the inhibition is -3.43%.

For the molecule `COC1C(O)C(C)OC(OC2CCC3(C=O)C(CCC4C3CCC3(C)C(C5=CC(=O)OC5)CCC43O)C2)C1O` (stereo not given), the inhibition is 43% (active).

Consider `COC(=O)C1=C(c2cc3ccccc3s2)C[C@@H]2CC[C@H]1N2C(=O)NC(C)C`, for which the inhibition is -4.53%.

Consider `COc1cc(OC)cc(C(=O)NCCN2CCC3(CC2)C(=O)NCN3c2ccccc2)c1`, for which the inhibition is -6.02%.

Take `CCN(CC)C(=O)[C@@H]1C=C2c3cccc4[nH]c(Br)c(c34)C[C@H]2N(C)C1`: the inhibition is -11%.

`Cc1ccc(-n2c(-c3ccc([N+](=O)[O-])cc3)nc3ccccc3c2=O)cc1`: the inhibition was -3.3%.

As for `C[C@]12CC[C@H](O)C[C@H]1CC[C@@H]1C2CC[C@]2(C)[C@@H](C3=CC(=O)OC3)[C@@H](O)C[C@]12O` (stereo not given in full), the inhibition was 30.2% (active).

Turning to `Brc1ccc2c(c1)CNCc1cnnn1-2`, the inhibition is -5.56%.

For `CCCC(C)n1[nH]c(=O)c2c1NC(=O)CSC2c1ccc(OC)c(OC)c1` (stereo not given), the inhibition is -3.1%.

Regarding `CCC(C)NC1(c2ccccc2)CCCCC1` (stereo not given), the inhibition is -2.56%.

`O=S(=O)(c1ccccc1)N1CCC2CCNC2C1` (stereo not given): the inhibition was -5.66%.

Consider `CCCCCCCCCCCCn1ccc(=N)cc1`, for which the inhibition is 75.6% (active).

For `COc1ccc2c(c1)[C@@]13CCCCC1[C@@H](C2)NCC3` (stereo not given in full), the inhibition is -3.82%.

`COC(=O)C1=C(c2cc3ccccc3s2)C[C@@H]2CC[C@H]1N2C(=O)NCCO`: the inhibition was -2.95%.

As for `COC(=O)C1=C(c2cc3ccccc3s2)C[C@@H]2CC[C@H]1N2C(=O)NCc1cccc2ccccc12`, the inhibition was 17.8% (active).

As to `C/C=C/CC1(CC)C(=O)NC(=S)NC1=O`, the inhibition was -12.8%.

For `O=c1c2ccccc2nc(-c2ccccc2)n1-c1ccccn1`, the inhibition was -5.42%.

For `CCOC(=O)[C@]12Cc3ccccc3[C@H]1N(C1CCCCC1)C(=O)c1cc(OC)ccc12`, the inhibition is -8.42%.

Regarding `Cc1cc(N2CCNC[C@@H]2C)ccc1N1CC[C@H](O)C1`, the inhibition is -7.28%.

For the molecule `CCN(CC)C(=O)c1ccc(NC(=O)c2cc(-n3cnnc3)ccc2Cl)cc1`, the inhibition is -1.92%.
